# Data published in the supplement of paper PMC11732987, “Enantioselective OTUD7B fragment discovery through chemoproteomics screening and high-throughput optimisation” (Communications Chemistry, 2025).
# Compound: COc1cccc(CN(C)C(=O)CCl)c1
# Assay: log2 ratio of Biotin-Ahx-Ub-VS probe labelling (compound/DMSO); higher = less target engagement, active = hit call of the paper (q ≤ 0.05, log2 ratio ≤ -1)
# Settings: compound concentration: 50uM; treatment time: 3 h
# Method: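 Round 2 competitive ABPP in HEK293T lysate. Compounds were tested at 50 and 200 µM for 3 h, followed by Biotin-Ahx-Ub-VS enrichment and diaPASEF LC-MS/MS. Values are the average log2 ratio (compound/DMSO) from an unpaired t-test (n=3 treated, n=26 DMSO).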
# Chain of UniProt P40818 (P40818 whole entry): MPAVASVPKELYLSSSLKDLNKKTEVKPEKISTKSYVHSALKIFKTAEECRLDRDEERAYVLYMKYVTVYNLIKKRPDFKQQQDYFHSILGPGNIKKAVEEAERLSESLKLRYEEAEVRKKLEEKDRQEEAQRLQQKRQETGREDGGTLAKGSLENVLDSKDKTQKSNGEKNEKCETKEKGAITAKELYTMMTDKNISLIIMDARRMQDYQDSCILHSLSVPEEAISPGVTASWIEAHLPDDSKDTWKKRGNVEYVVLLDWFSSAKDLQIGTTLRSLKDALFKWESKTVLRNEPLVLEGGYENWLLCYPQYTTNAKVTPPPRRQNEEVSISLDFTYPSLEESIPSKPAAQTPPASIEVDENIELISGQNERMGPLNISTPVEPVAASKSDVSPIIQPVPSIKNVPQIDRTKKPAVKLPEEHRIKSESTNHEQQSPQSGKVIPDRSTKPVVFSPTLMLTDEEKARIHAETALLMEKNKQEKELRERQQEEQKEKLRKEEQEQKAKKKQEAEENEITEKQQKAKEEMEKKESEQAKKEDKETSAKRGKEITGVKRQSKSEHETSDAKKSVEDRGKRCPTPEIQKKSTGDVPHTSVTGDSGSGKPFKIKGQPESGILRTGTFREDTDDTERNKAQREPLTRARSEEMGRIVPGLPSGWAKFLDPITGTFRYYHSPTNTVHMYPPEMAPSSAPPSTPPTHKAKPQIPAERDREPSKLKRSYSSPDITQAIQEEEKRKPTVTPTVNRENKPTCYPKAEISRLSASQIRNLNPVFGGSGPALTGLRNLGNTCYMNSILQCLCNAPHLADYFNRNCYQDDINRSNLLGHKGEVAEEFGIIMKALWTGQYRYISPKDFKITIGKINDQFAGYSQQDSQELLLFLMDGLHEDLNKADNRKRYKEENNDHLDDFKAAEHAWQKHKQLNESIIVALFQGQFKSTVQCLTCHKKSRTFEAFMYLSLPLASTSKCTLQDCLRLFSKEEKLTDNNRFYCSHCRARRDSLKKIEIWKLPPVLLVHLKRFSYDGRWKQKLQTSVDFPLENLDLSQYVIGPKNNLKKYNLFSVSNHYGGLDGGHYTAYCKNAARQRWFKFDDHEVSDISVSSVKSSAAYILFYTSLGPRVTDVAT
# Chain of UniProt Q5T2D3 (Q5T2D3 whole entry): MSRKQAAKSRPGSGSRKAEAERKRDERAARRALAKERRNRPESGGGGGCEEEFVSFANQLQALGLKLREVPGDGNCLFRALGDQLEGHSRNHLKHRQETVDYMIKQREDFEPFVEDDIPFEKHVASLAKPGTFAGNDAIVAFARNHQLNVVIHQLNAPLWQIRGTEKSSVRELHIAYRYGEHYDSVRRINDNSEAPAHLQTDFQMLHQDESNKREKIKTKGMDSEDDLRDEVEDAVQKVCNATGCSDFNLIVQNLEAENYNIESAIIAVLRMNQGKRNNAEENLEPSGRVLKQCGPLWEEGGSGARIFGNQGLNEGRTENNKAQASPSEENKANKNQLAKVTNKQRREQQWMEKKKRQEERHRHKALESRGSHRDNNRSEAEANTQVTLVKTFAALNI
# Chain of UniProt Q9NP73 (Q9NP73 whole entry): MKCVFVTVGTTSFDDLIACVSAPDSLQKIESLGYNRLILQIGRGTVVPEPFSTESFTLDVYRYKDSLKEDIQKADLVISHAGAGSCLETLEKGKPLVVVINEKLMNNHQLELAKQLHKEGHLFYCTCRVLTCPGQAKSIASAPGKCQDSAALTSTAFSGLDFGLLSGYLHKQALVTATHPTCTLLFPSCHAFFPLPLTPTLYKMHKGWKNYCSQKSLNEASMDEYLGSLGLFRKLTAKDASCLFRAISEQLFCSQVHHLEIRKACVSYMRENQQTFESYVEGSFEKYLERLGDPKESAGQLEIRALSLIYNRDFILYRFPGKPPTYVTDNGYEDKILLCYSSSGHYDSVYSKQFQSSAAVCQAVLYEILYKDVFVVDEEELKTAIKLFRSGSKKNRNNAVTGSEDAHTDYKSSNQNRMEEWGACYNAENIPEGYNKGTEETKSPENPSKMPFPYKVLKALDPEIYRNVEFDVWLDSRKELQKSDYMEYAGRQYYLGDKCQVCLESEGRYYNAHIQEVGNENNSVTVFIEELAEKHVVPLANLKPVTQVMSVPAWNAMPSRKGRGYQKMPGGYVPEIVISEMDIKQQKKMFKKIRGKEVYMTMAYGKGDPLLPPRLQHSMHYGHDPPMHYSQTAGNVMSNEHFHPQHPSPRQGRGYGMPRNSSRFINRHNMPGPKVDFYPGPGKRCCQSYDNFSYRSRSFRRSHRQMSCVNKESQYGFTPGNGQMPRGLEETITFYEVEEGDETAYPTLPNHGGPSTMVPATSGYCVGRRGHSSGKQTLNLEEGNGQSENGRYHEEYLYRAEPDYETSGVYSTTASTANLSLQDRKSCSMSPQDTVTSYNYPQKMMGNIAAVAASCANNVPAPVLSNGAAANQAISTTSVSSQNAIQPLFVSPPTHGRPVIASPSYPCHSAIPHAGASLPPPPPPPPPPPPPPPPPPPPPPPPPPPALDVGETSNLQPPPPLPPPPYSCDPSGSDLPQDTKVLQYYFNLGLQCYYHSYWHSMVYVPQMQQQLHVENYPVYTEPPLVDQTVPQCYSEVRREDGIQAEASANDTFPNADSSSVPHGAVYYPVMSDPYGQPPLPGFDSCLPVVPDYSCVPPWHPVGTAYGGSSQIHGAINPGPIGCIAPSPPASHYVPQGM
# Chain of UniProt P09936 (P09936 whole entry, looked up): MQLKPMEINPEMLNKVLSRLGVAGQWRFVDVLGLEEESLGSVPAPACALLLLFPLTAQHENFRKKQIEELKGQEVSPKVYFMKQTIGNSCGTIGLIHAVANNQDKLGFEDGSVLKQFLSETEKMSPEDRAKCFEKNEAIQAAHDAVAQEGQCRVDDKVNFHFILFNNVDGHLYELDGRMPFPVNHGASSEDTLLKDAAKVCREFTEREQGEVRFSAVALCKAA
# Chain of UniProt P51665 (P51665 whole entry): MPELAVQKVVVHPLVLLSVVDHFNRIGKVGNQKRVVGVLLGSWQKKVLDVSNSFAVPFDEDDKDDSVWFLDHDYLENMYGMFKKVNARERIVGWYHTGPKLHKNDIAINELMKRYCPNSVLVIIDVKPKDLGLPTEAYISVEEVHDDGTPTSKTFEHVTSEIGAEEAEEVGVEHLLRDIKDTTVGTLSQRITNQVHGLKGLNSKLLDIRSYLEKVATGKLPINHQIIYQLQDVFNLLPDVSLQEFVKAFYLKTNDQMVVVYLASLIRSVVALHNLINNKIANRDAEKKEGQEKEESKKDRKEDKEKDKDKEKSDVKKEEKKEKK
# Chain of UniProt Q92905 (Q92905 whole entry, looked up): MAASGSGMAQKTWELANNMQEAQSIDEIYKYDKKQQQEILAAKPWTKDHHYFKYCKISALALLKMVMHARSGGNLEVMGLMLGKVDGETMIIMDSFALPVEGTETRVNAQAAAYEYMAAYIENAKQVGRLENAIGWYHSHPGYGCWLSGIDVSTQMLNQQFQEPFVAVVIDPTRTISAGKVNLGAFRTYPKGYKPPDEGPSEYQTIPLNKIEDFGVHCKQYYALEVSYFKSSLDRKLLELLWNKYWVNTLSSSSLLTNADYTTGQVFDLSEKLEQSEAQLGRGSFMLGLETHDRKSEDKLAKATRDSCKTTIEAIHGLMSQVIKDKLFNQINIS
# Chain of UniProt Q13107 (Q13107 whole entry): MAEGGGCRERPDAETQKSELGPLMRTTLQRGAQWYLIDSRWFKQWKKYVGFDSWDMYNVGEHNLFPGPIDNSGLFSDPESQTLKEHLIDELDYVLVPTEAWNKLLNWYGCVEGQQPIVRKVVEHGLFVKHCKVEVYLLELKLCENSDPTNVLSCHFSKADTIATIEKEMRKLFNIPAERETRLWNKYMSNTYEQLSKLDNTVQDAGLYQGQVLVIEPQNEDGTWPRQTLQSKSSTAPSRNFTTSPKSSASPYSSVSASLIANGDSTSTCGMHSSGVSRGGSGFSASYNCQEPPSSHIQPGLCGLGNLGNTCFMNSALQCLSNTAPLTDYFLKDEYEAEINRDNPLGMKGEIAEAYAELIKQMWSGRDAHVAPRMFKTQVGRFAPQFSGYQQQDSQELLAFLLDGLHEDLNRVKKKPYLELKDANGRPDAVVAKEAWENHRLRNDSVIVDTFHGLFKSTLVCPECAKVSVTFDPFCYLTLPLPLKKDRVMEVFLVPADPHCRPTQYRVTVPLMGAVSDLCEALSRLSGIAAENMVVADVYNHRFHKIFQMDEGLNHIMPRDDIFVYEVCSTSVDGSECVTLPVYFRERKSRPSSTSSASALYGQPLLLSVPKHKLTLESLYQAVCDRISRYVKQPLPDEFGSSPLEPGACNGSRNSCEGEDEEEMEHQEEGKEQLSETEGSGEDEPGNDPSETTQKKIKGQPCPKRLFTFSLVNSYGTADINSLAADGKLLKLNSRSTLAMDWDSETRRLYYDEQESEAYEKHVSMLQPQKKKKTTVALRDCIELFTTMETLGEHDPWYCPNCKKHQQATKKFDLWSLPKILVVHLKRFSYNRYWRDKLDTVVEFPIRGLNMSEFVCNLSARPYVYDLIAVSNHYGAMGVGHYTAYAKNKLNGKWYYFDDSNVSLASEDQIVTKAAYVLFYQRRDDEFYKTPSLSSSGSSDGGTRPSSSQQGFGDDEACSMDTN
# Chain of UniProt Q8N6M0 (Q8N6M0 whole entry): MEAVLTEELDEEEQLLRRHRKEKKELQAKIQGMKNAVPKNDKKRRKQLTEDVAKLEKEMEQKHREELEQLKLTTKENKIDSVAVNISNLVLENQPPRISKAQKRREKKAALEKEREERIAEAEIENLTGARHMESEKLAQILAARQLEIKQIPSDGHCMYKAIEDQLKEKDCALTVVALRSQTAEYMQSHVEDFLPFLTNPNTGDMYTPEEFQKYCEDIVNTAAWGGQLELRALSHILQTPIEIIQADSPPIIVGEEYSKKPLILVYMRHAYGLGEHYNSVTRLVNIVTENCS
row,Target,log2 ratio of Biotin-Ahx-Ub-VS probe labelling
1,USP25 (UniProt Q9UHP3),-1.88 (active)
2,USP8 (UniProt P40818),-0.108 (inactive)
3,USP42 (UniProt Q9H9J4),0.0563 (inactive)
4,EIF3H (UniProt O15372),-0.183 (inactive)
5,COPS5 (UniProt Q92905),-0.236 (inactive)
6,PSMD7 (UniProt P51665),0.132 (inactive)
7,USP4 (UniProt Q13107),-1.18 (active)
8,UCHL1 (UniProt P09936),-0.0521 (inactive)
9,OTUB1 (UniProt Q96FW1),-0.0418 (inactive)
10,UniProt Q9P2H5,-0.267 (inactive)
11,USP10 (UniProt Q14694),-0.177 (inactive)
12,UniProt Q5T2D3,-0.199 (inactive)
13,USP34 (UniProt Q70CQ2),-0.106 (inactive)
14,ALG13 (UniProt Q9NP73),0.312 (inactive)
15,FAM105A (UniProt Q9NUU6),-0.133 (inactive)
16,USP39 (UniProt Q53GS9),-0.0648 (inactive)
17,UniProt P51784,0.0601 (inactive)
18,UCHL5 (UniProt Q9Y5K5),-0.115 (inactive)
19,BAP1 (UniProt Q92560),-1.22 (active)
20,OTUD6B (UniProt Q8N6M0),-0.149 (inactive)

# Same assay, conditions: compound concentration: 200uM; treatment time: 3 h
row,Target,log2 ratio of Biotin-Ahx-Ub-VS probe labelling
1,USP25 (UniProt Q9UHP3),-0.899 (inactive)
2,USP8 (UniProt P40818),-0.0766 (inactive)
3,USP42 (UniProt Q9H9J4),0.184 (inactive)
4,EIF3H (UniProt O15372),0.043 (inactive)
5,COPS5 (UniProt Q92905),-0.578 (inactive)
6,PSMD7 (UniProt P51665),-0.458 (inactive)
7,USP4 (UniProt Q13107),-0.498 (inactive)
8,UCHL1 (UniProt P09936),0.0224 (inactive)
9,OTUB1 (UniProt Q96FW1),0.0222 (inactive)
10,UniProt Q9P2H5,-0.143 (inactive)
11,USP10 (UniProt Q14694),0.037 (inactive)
12,UniProt Q5T2D3,0.0147 (inactive)
13,USP34 (UniProt Q70CQ2),-0.024 (inactive)
14,ALG13 (UniProt Q9NP73),0.0712 (inactive)
15,FAM105A (UniProt Q9NUU6),0.096 (inactive)
16,USP39 (UniProt Q53GS9),-0.162 (inactive)
17,UniProt P51784,-0.0791 (inactive)
18,UCHL5 (UniProt Q9Y5K5),-0.295 (inactive)
19,BAP1 (UniProt Q92560),-3.29 (active)
20,OTUD6B (UniProt Q8N6M0),-0.283 (inactive)
